DT40 TDP1 CPT – DT40-hTDP1 cell growth loss with CPT; 12% of 420,000 active; AID 686979; Potency, µM (doses to about 46.2 µM), for inactives: at the top dose activity change, negative = growth inhibition, usual class: inhibitors; chicken DT40 Tdp1-/-;hTDP1 cells + 20 nM CPT, ATP luminescence, 48 h; also: potency is read from the fitted curve at half-maximal effect; nearly all actives have a fitted effect of over 55% in size
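Cell growth measured by CellTiter-Glo luminescence after a minimum 48 h, 37 C compound exposure with 20 nM CPT in Tdp1-knockout DT40 cells stably expressing hTDP1, seeded 400/well; qHTS titration format.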
IL1B secr inh – inflammasome signaling inhibition, IL-1 beta readout; activity change, % at 57.5 µM; 4.7% of 360,000 active; THP-1 LPS/ATP IL-1B secretion, AlphaLISA, 16 h; stronger effect = lower value; in the data active = activity change below about -50%; inconclusive = mostly about -30% to -49%
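THP-1 cells pretreated 1 hr with compounds (up to 57.5 uM final), then stimulated with LPS (250 ng/mL final) plus ATP (1.25 mM final); secreted IL-1B measured by AlphaLISA after 16 hr, decreased signal indicating inhibition.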
HT1080 IDH1KD tx – toxicity to HT-1080 IDH1 knockdown cells (counter line); Potency, µM (top dose mostly 46.1 µM), for the others: at the top dose activity, negative = toxicity, actives largely listed as cytotoxic; 2% of 360,000 active; AID 686971; HT-1080 IDH1 knockdown viability, ATP luminescence, 48 h;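 also: potency is read from the fitted curve at half-maximal effect; 0% = DMSO wells and -100% = cell-free medium wells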
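After a 2 h attachment period, IDH1KD HT-1080 cells took pin-transferred compound for 48 h at 37 °C; ATP-based luminescence after 10 min room-temperature reagent incubation reported viability.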
12-LOX inh – ALOX12 (human) lipoxygenase inhibition | P18054 | purified 12hLO, xylenol orange hydroperoxide absorbance | Potency, µM (top dose mostly 108 µM), inactives show at the top dose activity change, negative = inhibition, hits mostly inhibitors | 1.1% of 580,000 active; also: potency is read from the fitted curve at half-maximal effect
Target sequence (P18054 whole entry, looked up): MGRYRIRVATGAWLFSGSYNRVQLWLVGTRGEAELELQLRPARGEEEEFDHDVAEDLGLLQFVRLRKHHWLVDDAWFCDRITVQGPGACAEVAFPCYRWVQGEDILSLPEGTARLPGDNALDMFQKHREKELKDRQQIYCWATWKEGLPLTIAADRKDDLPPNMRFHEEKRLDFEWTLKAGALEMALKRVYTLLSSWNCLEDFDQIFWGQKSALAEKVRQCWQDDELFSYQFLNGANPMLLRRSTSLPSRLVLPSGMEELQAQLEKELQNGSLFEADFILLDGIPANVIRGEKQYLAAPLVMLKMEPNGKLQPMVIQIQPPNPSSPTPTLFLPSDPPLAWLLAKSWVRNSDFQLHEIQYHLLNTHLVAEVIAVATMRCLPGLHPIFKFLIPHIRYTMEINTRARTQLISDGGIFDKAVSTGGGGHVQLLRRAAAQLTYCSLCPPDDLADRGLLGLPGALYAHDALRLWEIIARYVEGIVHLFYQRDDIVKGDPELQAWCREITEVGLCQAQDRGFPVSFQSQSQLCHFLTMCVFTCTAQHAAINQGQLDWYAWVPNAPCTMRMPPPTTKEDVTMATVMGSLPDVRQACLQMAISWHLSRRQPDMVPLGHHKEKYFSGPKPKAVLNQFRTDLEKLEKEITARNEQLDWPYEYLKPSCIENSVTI
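Purified human 12hLO (150 nM final) in 25 mM Hepes, 0.01% Triton X-100, pH 7.0 was preincubated 15 min at room temperature with compound. Then 40 uM arachidonic acid was added, 30 min. Hydroperoxide was read by Fe-XO absorbance ratio 573/405 nm.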
TDP1 cell noCPT – qHTS for Inhibitors of human tyrosyl-DNA phosphodiesterase 1 (TDP1): qHTS in cells in absence of CPT. DT40 Tdp1-/- hTDP1 cells, no CPT, ATP luminescence, 48 h. Potency, µM (highest dose often 46.2 µM), without a hit: at the highest dose activity change, negative = growth inhibition, actives largely listed as inhibitors. 15% of 420,000 active. AID 686978, 2013; also: potency is read from the fitted curve at half-maximal effect; nearly all actives have a fitted effect of over 55% in size
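Luminescent ATP content (CellTiter-Glo) served as the growth readout. Knockout chicken DT40 cells expressing human TDP1 were exposed to compounds without camptothecin for a minimum 48 hr at 37 °C.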
HT1080NT lethal – kills 2HG-producing HT-1080-NT fibrosarcoma cells; HT-1080-NT fibrosarcoma viability, CellTiter-Glo ATP luminescence, 48 h; Potency, µM (titrated, usually from 46.1 µM), without a hit: top-dose activity, negative = less viability, most hits filed as cytotoxic; 1.6% of 360,000 active;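 also: NT is the 2HG producing partner of a matched IDH1 knockdown line; potency is read from the fitted curve at half-maximal effect; 0% = DMSO-treated cells and -100% = media-only wells without cells; nearly all actives have a fitted effect of over 55% in size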
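HT-1080-NT; 750 cells/well; 5% FBS RPMI; 48 h compound, 37 degrees C; CellTiter-Glo luminescence; curve fitting and curve-class assignment.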
* marks the source's active call; other numbers are inactive results; [ ] = another dose, or the depositor's remark. The full list was thinned out, with hits kept by preference. Unless noted, calls follow the shape of the dose curve; as a rule, active = well fitted curve in the direction sought with a large enough effect; inconclusive = small, poorly fitted or top-dose-only effect, or another doubt; inactive = no such curve, though single readings can be large; an effect the other way counts as inactive or inconclusive. Unless noted, % is scaled to controls: 0 for no effect and ±100 for the full control effect.

How did COc1cccc(N2C(=O)NC(=NC3CCCC3)C23CCCN([S+](=O)([O-])c2cccc(OC)c2)C3)c1 (stereo unspecified) do in these assays?
12-LOX inh: 6%[6.33 µM]

Results for O=C(Nc1ccc(S(=O)(=O)N2CCOCC2)cc1)c1cc([N+](=O)[O-])ccc1Cl ?
DT40 TDP1 CPT: 16µM*; IL1B secr inh: 21; HT1080 IDH1KD tx: inconclusive; 12-LOX inh: -11%; TDP1 cell noCPT: inconclusive; HT1080NT lethal: inconclusive

Results for CCOc1ccccc1NC(=O)CSc1ncc2c(n1)-c1ccccc1N(CC)S2(=O)=O ?
DT40 TDP1 CPT: 23µM*; 12-LOX inh: -22%; TDP1 cell noCPT: 16µM*

What do the screens show for `Cc1ccc(CNC(=S)Nc2ccc(NS(=O)(=O)c3ccc(C)cc3)cc2)cc1`?
DT40 TDP1 CPT: inconclusive; IL1B secr inh: 0; HT1080 IDH1KD tx: inconclusive; 12-LOX inh: inconclusive; TDP1 cell noCPT: 23µM*; HT1080NT lethal: -29%

Results for CCCCNc1sc(S(=O)(=O)CCC)nc1S(=O)(=O)c1ccc(C)cc1 ?
DT40 TDP1 CPT: inconclusive; 12-LOX inh: -24%; TDP1 cell noCPT: 21µM*

Results for COC(=O)c1ccc2nc(-c3ccc(OC)c(OC)c3)c(Cc3ccccc3OC)n2c1 ?
DT40 TDP1 CPT: inconclusive; IL1B secr inh: 31; HT1080 IDH1KD tx: -21%; 12-LOX inh: 0%; TDP1 cell noCPT: inconclusive; HT1080NT lethal: -27%

Results for COc1ccc2[nH]c(C(=O)NCC(=O)N3CCCCCCNC(=O)CC3c3ccccc3)cc2c1 (stereo unspecified) ?
12-LOX inh: 16%

What do the screens show for `Cn1ccc2c(N3CCOCC3)cc3c(c21)C1CCC3C1` (stereo unspecified)?
DT40 TDP1 CPT: -28%; IL1B secr inh: -3; HT1080 IDH1KD tx: -4%; 12-LOX inh: -22%; TDP1 cell noCPT: inconclusive; HT1080NT lethal: 8%

Results for C=CCOC(=O)N1CCC2CC1c1c(-c3ccc(C(F)(F)F)cc3)cccc12 (stereo unspecified) ?
DT40 TDP1 CPT: 23µM*; IL1B secr inh: 40; HT1080 IDH1KD tx: inconclusive; 12-LOX inh: -9%; TDP1 cell noCPT: inconclusive; HT1080NT lethal: inconclusive

Results for C[C@H](CO)N1C[C@H](C)[C@@H](CN(C)S(=O)(=O)c2ccc(F)cc2)Oc2ccc(NC(=O)C3CCCCC3)cc2C1=O ?
DT40 TDP1 CPT: inconclusive; IL1B secr inh: -23; HT1080 IDH1KD tx: 4%; 12-LOX inh: -11%; TDP1 cell noCPT: 16µM*; HT1080NT lethal: 0%

How did CN(C(=O)CSc1nc(-c2ccccc2)no1)C1CCCCC1 do in these assays?
12-LOX inh: 6%

How did CC(C)CC(=O)NC(c1ccccc1)c1c(O)ccc2ccccc12 (stereo unspecified) do in these assays?
DT40 TDP1 CPT: inconclusive; IL1B secr inh: -80*; HT1080 IDH1KD tx: -16%; 12-LOX inh: 18%; TDP1 cell noCPT: inconclusive; HT1080NT lethal: -9%

Results for COc1cc(-c2n[nH]c(=S)n2-c2ccc(C)cc2)cc(OC)c1OC ?
DT40 TDP1 CPT: 16µM*; IL1B secr inh: -18; HT1080 IDH1KD tx: -5%; 12-LOX inh: inconclusive; TDP1 cell noCPT: -17%; HT1080NT lethal: 1%

What do the screens show for `CCCCCCNc1nc2c(c(=O)[nH]c(=O)n2C)n1CC(O)COC(C)C` (stereo unspecified)?
12-LOX inh: 8%

What do the screens show for `Cc1cc(C)c2ccc(/C=N/O)nc2c1O`?
DT40 TDP1 CPT: -21%; IL1B secr inh: 9; HT1080 IDH1KD tx: inconclusive; 12-LOX inh: inconclusive; TDP1 cell noCPT: -29%; HT1080NT lethal: -7%

What do the screens show for `COc1cc(C)nc(N(Cc2ccccc2)S(=O)(=O)c2ccc(C)cc2)n1`?
DT40 TDP1 CPT: inconclusive; IL1B secr inh: inconclusive; HT1080 IDH1KD tx: -19%; 12-LOX inh: -7%; TDP1 cell noCPT: 18µM*; HT1080NT lethal: -13%

Results for CN1C(C(=O)N2CCN(c3ccccc3)CC2)=CC(c2ccc(F)cc2)=NS1(=O)=O ?
12-LOX inh: -2%

Results for COc1ccc(OCC(=O)O/N=C(\N)Cc2ccc(Cl)cc2)cc1 ?
DT40 TDP1 CPT: -15%; IL1B secr inh: 0; HT1080 IDH1KD tx: 2%; 12-LOX inh: -3%; TDP1 cell noCPT: -5%; HT1080NT lethal: 0%

What do the screens show for `CC(C)(C)c1ccc(C(=O)Nc2ccc(C(O)[C@H]3COCC(=O)N3Cc3ccccn3)cc2)cc1` (stereo partly specified)?
12-LOX inh: 5%

Results for O=C(Nc1ccccc1)Nc1cccc(Cl)c1Cl ?
DT40 TDP1 CPT: inconclusive; IL1B secr inh: -19; HT1080 IDH1KD tx: inconclusive; 12-LOX inh: inconclusive; TDP1 cell noCPT: inconclusive; HT1080NT lethal: inconclusive

How did COC(=O)C1=C(C)N(Cc2ccccc2F)C(=O)CC1c1ccccc1Cl (stereo unspecified) do in these assays?
12-LOX inh: 18%

Results for COc1ccc(CNCc2sccc2C)cc1 ?
12-LOX inh: -13%

How did COc1cc(C)nc(N2CCCC(C(=O)Nc3ccccc3Br)C2)n1 (stereo unspecified) do in these assays?
DT40 TDP1 CPT: -4%; IL1B secr inh: 51; HT1080 IDH1KD tx: 6%; 12-LOX inh: -3%; TDP1 cell noCPT: 15%; HT1080NT lethal: 0%

Results for COc1cccc(NC(=O)C(Sc2nnc(-c3ccco3)o2)c2ccccc2)c1 (stereo unspecified) ?
12-LOX inh: -29%

How did CC(C)NC(=O)CCCC(=O)NCC1(c2ccccc2)CC1 do in these assays?
12-LOX inh: 54%

How did Cc1ccc(S(=O)(=O)Nc2ccc(C(=O)N3CCCC3)cc2)cc1 do in these assays?
DT40 TDP1 CPT: -18%; IL1B secr inh: inactive; HT1080 IDH1KD tx: 8%; 12-LOX inh: 2%; TDP1 cell noCPT: -21%; HT1080NT lethal: 4%

How did O=C(COC(=O)c1ccc(NS(=O)(=O)c2cccs2)cc1O)NCc1ccccc1 do in these assays?
DT40 TDP1 CPT: 4.6µM*; IL1B secr inh: 40; HT1080 IDH1KD tx: 3.7µM*; 12-LOX inh: -8%; TDP1 cell noCPT: 3.3µM*; HT1080NT lethal: 2.6µM*

What do the screens show for `O=C(c1ccccc1)N1CCN(c2nc3ccc([N+](=O)[O-])cc3s2)CC1`?
DT40 TDP1 CPT: 6.5µM*; IL1B secr inh: -2; HT1080 IDH1KD tx: -4%; 12-LOX inh: -1%; TDP1 cell noCPT: 5.2µM*; HT1080NT lethal: -5%

Source: PubChem (National Center for Advancing Translational Sciences (NCATS))
